In PubChem BioAssay:
Inconclusive results are not listed. Activity calls are given as the source filed them.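 How the source made its calls, unless noted: active means inhibition above 54%, about 3 SD of non-fluorescent compounds; inactive means the rest.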

Columns and labels:
[1] = rapamycin-like changes in RPL19A-GFP expression – cell-based, S. cerevisiae, multiplex flow cytometry, primary screen (AID 1862; in the data active means percent of DMSO control GFP below about 86%;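 further: lower values mimic rapamycin by blocking the RPL19A rise seen in DMSO cells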); settings: S. cerevisiae RPL19A-GFP strain, flow cytometry fluorescence, 3 h; at 10 µM; stronger effect = lower value
[2] = TOR pathway GLN3 branch reporter MEP2-GFP changes – S. cerevisiae, multiplex flow cytometry, primary screen (AID 1867;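 active means GFP response, as percent of the DMSO control, above the screen-wide mean plus 3 SD, about 139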;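 further: median GFP channel fluorescence of barcode-gated MEP2-GFP cells measured by flow cytometry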); settings: S. cerevisiae MEP2-GFP strain, 3 h, at 10 µM, stronger effect = higher value, 100% means same as DMSO wells
[3] = TOR pathway RTG branch CIT2 reporter changes – S. cerevisiae, GFP fusion, multiplex flow cytometry, primary screen (AID 1870;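 active means percent response above a set limit, the screen-wide mean plus 3 SD, cut at about 130% in these data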;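 further: barcoded CIT2-GFP strain pooled with four other GFP strains with rapamycin as positive control; median GFP fluorescence per well over plate mean of DMSO wells so 100% = DMSO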); settings: S. cerevisiae CIT2-GFP expression, 3 h, at 10 µM, stronger effect = higher value
[4] = TOR pathway LAP4-GFP level changes – S. cerevisiae, multiplex flow cytometry, primary screen (AID 1873;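 active means GFP signal, as percent of the solvent control, above the screen mean plus 3 SD, about 149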); settings: S. cerevisiae LAP4-GFP expression, 3 h, at 10 µM, stronger effect = higher value
[5] = yeast AGP1-GFP level changes, GLN3 branch – cell-based, multiplex flow cytometry, S. cerevisiae, primary screen (AID 1887;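 active means GFP signal above the screen-wide mean plus 3 SD, that is over about 124.5% of the solvent control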;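 further: AGP1-GFP fusion strain of S. cerevisiae within a five-strain barcoded multiplex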); settings: 3 h, at 10 µM, stronger effect = higher value
[6] = reduced mouse 2C T cell binding to pMHC/ICAM-1 vesicles – MLPCN validation set, flow cytometry, LFA-1/ICAM-1 modulator project, pilot screen (AID 2523;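 active means response below a set limit, under 55% cells CD8-positive and vesicle-bound, and CD8 cells' 90th-percentile brightness under 279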;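 on vesicle binding response: mean PE anti-B7-1 fluorescence of CD8+ cells relative to row control; 100% = QL9-loaded vesicles with DMSO vehicle in the same plate row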); settings: 2C mouse CD8+ T cells, at 7 µM, stronger effect = lower value; double positive events: measured here: CD8+/vesicle+ event percentage
[7] = biological target: Integrin beta-1 (Homo sapiens) + Integrin alpha-4 (Homo sapiens) (UniProt P13612+P05556); assay: alpha4beta1 integrin LIBS antibody binding reduction – U937 cells, HUTS-21 mAb, flow cytometry, validation set, VLA-4 allosteric modulator project, pilot screen (AID 2674;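 active means inhibition above 50%, about 3 SD of the validation set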;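 further: antibody binding induced by the VLA-4 ligand LDV present at three times its Kd; 0% = LDV ligand with antibody and no compound and 100% = antibody without LDV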); settings: HUTS-21 LIBS mAb binding, at 6.7 µM, stronger effect = higher value, binding induced by LDV ligand
Chain of Integrin beta-1 (Homo sapiens) + Integrin alpha-4 (Homo sapiens) (P05556 whole entry, looked up): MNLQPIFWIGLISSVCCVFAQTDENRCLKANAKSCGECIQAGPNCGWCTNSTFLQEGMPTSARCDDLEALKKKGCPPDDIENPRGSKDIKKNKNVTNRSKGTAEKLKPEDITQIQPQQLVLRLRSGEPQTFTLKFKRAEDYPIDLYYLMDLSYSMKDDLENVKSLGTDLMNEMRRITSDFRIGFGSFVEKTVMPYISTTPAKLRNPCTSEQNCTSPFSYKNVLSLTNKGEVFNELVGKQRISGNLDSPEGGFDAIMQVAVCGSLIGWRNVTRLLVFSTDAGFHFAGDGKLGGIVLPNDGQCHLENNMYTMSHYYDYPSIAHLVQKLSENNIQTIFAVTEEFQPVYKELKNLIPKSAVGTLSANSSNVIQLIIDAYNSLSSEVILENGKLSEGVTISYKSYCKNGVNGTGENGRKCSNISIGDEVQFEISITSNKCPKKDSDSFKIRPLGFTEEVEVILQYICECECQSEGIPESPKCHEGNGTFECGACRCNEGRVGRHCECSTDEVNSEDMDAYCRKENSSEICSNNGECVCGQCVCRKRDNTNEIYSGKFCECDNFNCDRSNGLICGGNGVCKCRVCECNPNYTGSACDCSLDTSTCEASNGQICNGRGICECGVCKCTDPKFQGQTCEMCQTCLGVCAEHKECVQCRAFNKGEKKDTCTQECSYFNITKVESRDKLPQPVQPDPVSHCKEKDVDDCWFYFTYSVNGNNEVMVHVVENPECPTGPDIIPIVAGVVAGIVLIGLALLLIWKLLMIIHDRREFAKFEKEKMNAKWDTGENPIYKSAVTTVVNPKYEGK
Chain of Integrin beta-1 (Homo sapiens) + Integrin alpha-4 (Homo sapiens) (P13612 whole entry, looked up): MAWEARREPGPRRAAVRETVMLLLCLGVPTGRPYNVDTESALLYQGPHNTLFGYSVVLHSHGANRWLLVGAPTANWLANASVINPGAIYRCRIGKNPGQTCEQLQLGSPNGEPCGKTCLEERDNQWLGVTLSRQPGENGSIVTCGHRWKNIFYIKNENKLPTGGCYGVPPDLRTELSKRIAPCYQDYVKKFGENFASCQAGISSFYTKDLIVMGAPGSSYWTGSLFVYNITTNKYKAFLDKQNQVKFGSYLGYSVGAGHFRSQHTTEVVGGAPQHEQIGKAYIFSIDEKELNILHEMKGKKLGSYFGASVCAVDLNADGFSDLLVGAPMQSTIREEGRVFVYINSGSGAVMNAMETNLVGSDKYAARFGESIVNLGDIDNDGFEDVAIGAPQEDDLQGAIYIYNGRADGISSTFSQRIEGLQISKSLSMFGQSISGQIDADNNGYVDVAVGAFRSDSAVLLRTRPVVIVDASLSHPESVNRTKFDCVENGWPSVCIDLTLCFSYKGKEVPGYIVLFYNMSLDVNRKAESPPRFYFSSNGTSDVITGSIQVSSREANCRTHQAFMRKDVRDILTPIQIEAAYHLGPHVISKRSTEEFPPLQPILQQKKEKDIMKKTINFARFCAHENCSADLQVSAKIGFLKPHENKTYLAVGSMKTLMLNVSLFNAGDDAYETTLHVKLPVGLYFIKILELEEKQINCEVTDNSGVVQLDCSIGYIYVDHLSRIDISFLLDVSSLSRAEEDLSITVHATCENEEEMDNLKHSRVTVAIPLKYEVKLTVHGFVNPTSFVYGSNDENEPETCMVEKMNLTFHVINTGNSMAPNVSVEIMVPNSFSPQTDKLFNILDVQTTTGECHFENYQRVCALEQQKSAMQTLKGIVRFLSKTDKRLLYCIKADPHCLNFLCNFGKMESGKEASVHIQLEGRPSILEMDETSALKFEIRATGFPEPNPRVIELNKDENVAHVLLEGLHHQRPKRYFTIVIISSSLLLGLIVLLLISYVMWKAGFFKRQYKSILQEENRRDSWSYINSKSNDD

[8] = calorie-restriction mimetic ROS inhibitors, yeast – validation compound set, pilot screen (AID 2706;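 active means superoxide response below 65% of plate, a cut near 3 SD across the whole screen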;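 further: yeast exposed to compound for one week at 30 degrees C before staining; 100% = mean of all compound wells on the same plate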); settings: S. cerevisiae aging, superoxide DHE fluorescence; at 10 µM; stronger effect = lower value
[9] = biological target: Beta-adrenergic receptor kinase 1 (Homo sapiens) (UniProt P25098); assay: GRK2 binders displacing RNA aptamer, biochemical, validation, human GRK2, bead flow cytometry (AID 488806;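 active means aptamer binding inhibition above 30%, about 3 SD of noise from non-fluorescent compounds; inactive means inhibition at or below 30%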); settings: bead-bound GRK2, FAM-aptamer displacement, at 10 µM, stronger effect = higher value
Chain of Beta-adrenergic receptor kinase 1 (Homo sapiens) (P25098 whole entry, looked up): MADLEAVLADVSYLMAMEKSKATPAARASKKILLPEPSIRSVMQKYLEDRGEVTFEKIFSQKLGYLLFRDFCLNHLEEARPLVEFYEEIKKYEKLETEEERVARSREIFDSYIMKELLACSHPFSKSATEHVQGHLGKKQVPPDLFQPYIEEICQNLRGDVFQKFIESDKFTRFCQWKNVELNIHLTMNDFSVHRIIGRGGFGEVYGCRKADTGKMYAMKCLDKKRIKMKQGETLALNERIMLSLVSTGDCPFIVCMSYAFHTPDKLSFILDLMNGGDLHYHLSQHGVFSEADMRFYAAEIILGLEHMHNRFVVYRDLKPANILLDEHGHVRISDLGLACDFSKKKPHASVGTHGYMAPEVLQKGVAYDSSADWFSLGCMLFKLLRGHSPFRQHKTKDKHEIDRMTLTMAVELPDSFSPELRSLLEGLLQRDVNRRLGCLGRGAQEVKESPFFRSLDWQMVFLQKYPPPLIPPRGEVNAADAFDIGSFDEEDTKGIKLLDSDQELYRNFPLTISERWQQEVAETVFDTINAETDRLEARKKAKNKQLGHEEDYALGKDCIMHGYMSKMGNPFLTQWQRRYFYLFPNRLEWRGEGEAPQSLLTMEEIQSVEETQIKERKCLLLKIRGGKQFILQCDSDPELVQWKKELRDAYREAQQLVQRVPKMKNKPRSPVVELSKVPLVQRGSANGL

[10] = biological target: Beta-2 adrenergic receptor (Homo sapiens) (UniProt P07550); assay: agonist-induced loss of surface beta2AR – cell-based, FAP fluorogen, flow cytometry, validation set, pilot screen (AID 504459;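 active means percent response above 42, roughly 3 SD of non-fluorescent test compounds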;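 further: agonist-driven loss of surface beta2AR via internalization measured by FAP dye flow cytometry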); settings: Am2.2-beta2AR cells, at 10 µM, stronger effect = higher value
Chain of Beta-2 adrenergic receptor (Homo sapiens) (P07550 whole entry, looked up, the tested form may be a part): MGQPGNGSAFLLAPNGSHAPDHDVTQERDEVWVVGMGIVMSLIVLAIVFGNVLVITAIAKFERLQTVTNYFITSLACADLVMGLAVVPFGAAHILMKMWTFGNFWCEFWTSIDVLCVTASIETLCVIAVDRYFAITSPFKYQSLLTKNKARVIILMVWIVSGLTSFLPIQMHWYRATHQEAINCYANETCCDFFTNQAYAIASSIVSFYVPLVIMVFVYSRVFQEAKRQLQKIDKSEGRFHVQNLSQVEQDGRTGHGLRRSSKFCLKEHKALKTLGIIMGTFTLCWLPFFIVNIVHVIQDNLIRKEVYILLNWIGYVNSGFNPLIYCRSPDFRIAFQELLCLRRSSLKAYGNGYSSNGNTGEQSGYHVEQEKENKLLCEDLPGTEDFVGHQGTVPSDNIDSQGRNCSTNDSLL

[11] = biological target: AP-2 complex subunit beta (Homo sapiens) (UniProt P63010); assay: beta-arrestin/AP2 interaction blockers – biochemical, validation set, GST-AP2 beads, flow cytometry, pilot screen (AID 504541); settings: FITC arrestin peptide, at 10 µM, stronger effect = higher value, AP2 beta2 appendage fragment, R879A mutant;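 further: AP2 carries R879A mutation and is captured from E. coli lysate; bead-bound FITC arrestin peptide fluorescence measuring arrestin peptide binding to AP2; 0% = DMSO wells and 100% = excess unlabeled arrestin peptide control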
Chain of AP-2 complex subunit beta (Homo sapiens) (P63010 whole entry, looked up, the tested form may be a part, one chain of several): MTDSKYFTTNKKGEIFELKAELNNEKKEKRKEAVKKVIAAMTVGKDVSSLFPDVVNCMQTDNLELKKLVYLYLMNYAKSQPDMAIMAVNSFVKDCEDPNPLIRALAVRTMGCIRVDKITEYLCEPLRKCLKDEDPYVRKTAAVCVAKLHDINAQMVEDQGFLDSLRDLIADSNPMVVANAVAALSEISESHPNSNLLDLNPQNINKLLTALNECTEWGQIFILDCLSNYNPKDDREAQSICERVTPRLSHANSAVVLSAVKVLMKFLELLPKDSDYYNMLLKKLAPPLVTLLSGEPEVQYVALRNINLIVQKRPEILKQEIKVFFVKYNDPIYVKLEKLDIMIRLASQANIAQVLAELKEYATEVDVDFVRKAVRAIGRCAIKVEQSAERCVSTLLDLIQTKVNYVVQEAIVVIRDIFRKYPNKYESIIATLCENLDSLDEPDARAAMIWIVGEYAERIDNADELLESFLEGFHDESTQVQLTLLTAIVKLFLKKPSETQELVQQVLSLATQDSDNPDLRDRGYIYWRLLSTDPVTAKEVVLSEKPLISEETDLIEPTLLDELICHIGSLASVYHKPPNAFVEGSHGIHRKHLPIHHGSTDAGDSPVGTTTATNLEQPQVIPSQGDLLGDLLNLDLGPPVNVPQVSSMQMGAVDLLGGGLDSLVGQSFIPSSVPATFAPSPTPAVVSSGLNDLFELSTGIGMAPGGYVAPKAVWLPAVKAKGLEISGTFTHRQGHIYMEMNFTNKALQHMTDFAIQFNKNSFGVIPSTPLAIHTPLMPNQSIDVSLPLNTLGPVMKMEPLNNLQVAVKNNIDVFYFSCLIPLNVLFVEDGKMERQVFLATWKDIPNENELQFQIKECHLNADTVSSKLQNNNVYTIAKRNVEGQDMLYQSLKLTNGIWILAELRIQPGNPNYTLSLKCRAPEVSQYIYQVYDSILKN

[12] = cytosolic pH regulators acting via V-ATPase – S. cerevisiae, pHLuorin, HTS validation (AID 504600; in the data active means response above about 15%;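 further: plate controls were DMSO for no effect and reference compound for full effect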); settings: V-ATPase proton transport, at 10 µM, stronger effect = higher value
[13] = system: anti-desmoglein-3 scFv antibody binding to human DSG3; assay: blockers of pathogenic pemphigus antibody–desmoglein-3 binding – biochemical, validation compound set, bead-based, flow cytometry, pilot screen (AID 588368;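 active means binding below the plate cutoff, the plate median minus 3 SD, with a reading above zero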;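 further: signal is the median channel fluorescence of bead-bound GFP antibody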); settings: Protein G beads, DSG3-Fc, scFv-GFP binding, at 10 µM, stronger effect = lower value
[14] = Nile Red efflux blockade in pump-expressing yeast – validation compound set, multiplex, phenotypic, pilot screen (AID 588506;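 active means efflux inhibition above 0.42, the validation set average plus 4 SD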;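 further: Nile Red retained in cells so higher fluorescence means more efflux inhibition; 0 = negative control wells and 1 = enniatin B 25 µM full block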); settings: S. cerevisiae pump-expressing triplex, Nile Red efflux flow cytometry; at 10 µM; stronger effect = higher value; the pumps come from Candida albicans
[15] = biological target: ATP-binding cassette sub-family B member 6 (Homo sapiens) (UniProt Q9NP58); assay: blockers of ABCB6-driven porphyrin uptake – K562-ABCB6 cells, flow cytometry, validation set, pilot screen (AID 588550;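 active means inhibition above the screen-wide mean plus 3 SD, about 51%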;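 further: 0% = DMSO wells and 100% = benzethonium chloride 70 µM positive control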); settings: K562-ABCB6 porphyrin accumulation, 1 h, at 10 µM, stronger effect = higher value
Chain of ATP-binding cassette sub-family B member 6 (Homo sapiens) (Q9NP58 whole entry, looked up): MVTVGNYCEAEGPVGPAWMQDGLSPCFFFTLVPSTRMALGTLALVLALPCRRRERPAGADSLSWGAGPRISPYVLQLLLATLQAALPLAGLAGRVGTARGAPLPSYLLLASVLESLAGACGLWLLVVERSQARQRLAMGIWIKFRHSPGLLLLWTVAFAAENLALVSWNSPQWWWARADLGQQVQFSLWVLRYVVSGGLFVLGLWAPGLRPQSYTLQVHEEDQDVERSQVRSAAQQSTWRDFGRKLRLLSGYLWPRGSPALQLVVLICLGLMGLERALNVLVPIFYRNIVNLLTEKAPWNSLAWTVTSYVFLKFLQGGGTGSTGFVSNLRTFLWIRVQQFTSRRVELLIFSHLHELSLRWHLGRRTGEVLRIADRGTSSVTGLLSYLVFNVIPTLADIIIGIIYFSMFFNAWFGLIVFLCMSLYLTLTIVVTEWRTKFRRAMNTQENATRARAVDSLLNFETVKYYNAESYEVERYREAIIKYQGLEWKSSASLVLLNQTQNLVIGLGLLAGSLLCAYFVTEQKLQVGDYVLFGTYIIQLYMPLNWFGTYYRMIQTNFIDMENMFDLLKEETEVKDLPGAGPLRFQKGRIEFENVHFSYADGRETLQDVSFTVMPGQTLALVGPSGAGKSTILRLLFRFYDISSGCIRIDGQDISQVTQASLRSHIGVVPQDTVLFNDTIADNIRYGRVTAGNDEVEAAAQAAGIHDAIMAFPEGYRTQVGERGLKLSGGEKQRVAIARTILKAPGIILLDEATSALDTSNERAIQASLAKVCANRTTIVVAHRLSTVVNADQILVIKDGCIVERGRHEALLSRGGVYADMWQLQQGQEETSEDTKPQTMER

[16] = AML differentiation inducers, ER-HoxA9 marrow cells – cell-based, GFP/MAC1 double positive, flow cytometry, validation set, primary screen (AID 588685;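 active means differentiation response of at least 50%, scaled between solvent and reference control, from cells with both markers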;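 further: compound exposure lasts four days before antibody staining and flow analysis; 0% = DMSO wells and 100% = 5 µM fulvestrant positive control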); settings: stronger effect = higher value, normalized: vehicle 0, fulvestrant 100

O=C(N1CCCCC1)C1(c2ccccc2)CCOCC1
inactive: percent of DMSO control GFP [1] 99.3% | GFP response vs DMSO [2] 103% | percent response of DMSO control [3] 92% | GFP response vs DMSO [4] 129% | GFP response, % of DMSO [5] 103% | vesicle binding response [6] 213% | inhibition [7] -3.16% | superoxide response (% of plate) [8] 92.5% | aptamer binding inhibition [9] 1% | response [10] -7.86% | inhibition [11] 7.05% | response [12] 0.45% | binding (% of control) [13] 104% | efflux inhibition (fraction of control) [14] -0.17 | inhibition [15] 5% | differentiation response [16] -24.8%
57.5%: double positive events [6]

O=C(N/N=C/c1ccc([N+](=O)[O-])o1)c1ccc(O)cc1
47.6%: double positive events [6]
inactive: percent of DMSO control GFP [1] 103% | GFP response vs DMSO [2] 118% | percent response of DMSO control [3] 112% | GFP response vs DMSO [4] 77.6% | GFP response, % of DMSO [5] 97.5% | vesicle binding response [6] 209% | inhibition [7] -21.7% | superoxide response (% of plate) [8] 136% | aptamer binding inhibition [9] -1% | response [10] -5.96% | inhibition [11] -8.31% | response [12] 4% | binding (% of control) [13] 110% | efflux inhibition (fraction of control) [14] 0.12 | inhibition [15] 8% | differentiation response [16] 14.7%

O=C(OCCNC(=O)c1ccc2ccccc2n1)c1ccc(F)cc1
inactive: percent of DMSO control GFP [1] 103% | GFP response vs DMSO [2] 110% | percent response of DMSO control [3] 97.8% | GFP response vs DMSO [4] 87.4% | GFP response, % of DMSO [5] 88.9% | vesicle binding response [6] 241% | inhibition [7] 2.66% | superoxide response (% of plate) [8] 114% | aptamer binding inhibition [9] 0% | response [10] 4.51% | inhibition [11] 2.3% | response [12] 1.13% | binding (% of control) [13] 99.2% | efflux inhibition (fraction of control) [14] -0.04 | inhibition [15] 0% | differentiation response [16] 8.06%
58.4%: double positive events [6]

COc1ccc(OCc2cccc(C(=O)NN)c2)cc1
59.7%: double positive events [6]
inactive: percent of DMSO control GFP [1] 94.8% | GFP response vs DMSO [2] 97.4% | percent response of DMSO control [3] 105% | GFP response vs DMSO [4] 98.2% | GFP response, % of DMSO [5] 86.3% | vesicle binding response [6] 167% | inhibition [7] -8.62% | superoxide response (% of plate) [8] 98.7% | aptamer binding inhibition [9] 8% | response [10] 11.1% | inhibition [11] -3.59% | response [12] -1.43% | binding (% of control) [13] 103% | efflux inhibition (fraction of control) [14] -0.28 | inhibition [15] 3% | differentiation response [16] -13.6%

COc1ccc2[nH]c(=O)c3c(c2c1)OC(C)(C)C=C3
inactive: percent of DMSO control GFP [1] 93.7% | GFP response vs DMSO [2] 105% | percent response of DMSO control [3] 89.1% | GFP response vs DMSO [4] 119% | GFP response, % of DMSO [5] 95.1% | vesicle binding response [6] 88% | inhibition [7] -3.16% | superoxide response (% of plate) [8] 99.1% | aptamer binding inhibition [9] 4% | response [10] 5.61% | inhibition [11] -1.86% | response [12] 2.4% | binding (% of control) [13] 101% | efflux inhibition (fraction of control) [14] 0.08 | inhibition [15] 6% | differentiation response [16] 8.8%
59.1%: double positive events [6]

COCCOC(=O)C1=C(N)OC2=C(C(=O)CCC2)C1c1cccnc1 (stereo not given)
59.9%: double positive events [6]
inactive: percent of DMSO control GFP [1] 105% | GFP response vs DMSO [2] 105% | percent response of DMSO control [3] 100% | GFP response vs DMSO [4] 89.4% | GFP response, % of DMSO [5] 101% | vesicle binding response [6] 89.9% | inhibition [7] -5.64% | superoxide response (% of plate) [8] 99.2% | aptamer binding inhibition [9] 2% | response [10] -2.38% | inhibition [11] 4.01% | response [12] 0.7% | binding (% of control) [13] 99.3% | efflux inhibition (fraction of control) [14] -0.1 | inhibition [15] -4% | differentiation response [16] 7.09%

CCN(CC)CC#CCOC(=O)C(O)(c1ccccc1)C1CCCCC1 (stereo not given)
inactive: percent of DMSO control GFP [1] 91.1% | GFP response vs DMSO [2] 132% | percent response of DMSO control [3] 110% | GFP response vs DMSO [4] 83.1% | GFP response, % of DMSO [5] 91.2% | vesicle binding response [6] 181% | inhibition [7] 10.3% | superoxide response (% of plate) [8] 112% | aptamer binding inhibition [9] 4% | response [10] 14.8% | inhibition [11] -2.84% | response [12] -0.18% | binding (% of control) [13] 104% | efflux inhibition (fraction of control) [14] 0.3 | inhibition [15] 8% | differentiation response [16] -1.64%
62.3%: double positive events [6]

Cc1ccc(CSCC(=O)N2CCCC2)cc1
63.7%: double positive events [6]
inactive: percent of DMSO control GFP [1] 102% | GFP response vs DMSO [2] 98.7% | percent response of DMSO control [3] 101% | GFP response vs DMSO [4] 106% | GFP response, % of DMSO [5] 106% | vesicle binding response [6] 132% | inhibition [7] 20.4% | superoxide response (% of plate) [8] 95% | aptamer binding inhibition [9] -2% | response [10] 7.33% | inhibition [11] -2.44% | response [12] -8.52% | binding (% of control) [13] 97.9% | efflux inhibition (fraction of control) [14] -0.05 | inhibition [15] 0% | differentiation response [16] -8.96%

Cn1c(=O)c2[nH]cnc2n(C)c1=O
inactive: percent of DMSO control GFP [1] 90.9% | GFP response vs DMSO [2] 133% | percent response of DMSO control [3] 96.6% | GFP response vs DMSO [4] 80.9% | GFP response, % of DMSO [5] 87.7% | vesicle binding response [6] 159% | inhibition [7] -1.3% | superoxide response (% of plate) [8] 95.3% | aptamer binding inhibition [9] 4% | response [10] -0.49% | inhibition [11] -6.69% | response [12] -2.04% | binding (% of control) [13] 101% | efflux inhibition (fraction of control) [14] -0.46 | inhibition [15] 9% | differentiation response [16] -2.46%
67.8%: double positive events [6]

COc1ccc(Cc2noc(CN(C)CC3(N4CCOCC4)CCCCC3)n2)cc1OC
inactive: percent of DMSO control GFP [1] 94.3% | GFP response vs DMSO [2] 99.7% | percent response of DMSO control [3] 106% | GFP response vs DMSO [4] 95.9% | GFP response, % of DMSO [5] 98.3% | vesicle binding response [6] 80.5% | inhibition [7] 2.93% | superoxide response (% of plate) [8] 108% | aptamer binding inhibition [9] 2% | response [10] 8.59% | inhibition [11] -7.18% | response [12] 2.83% | binding (% of control) [13] 102% | efflux inhibition (fraction of control) [14] 0.22 | inhibition [15] 36% | differentiation response [16] -10.4%
60.5%: double positive events [6]
